Drawing on PubChem BioAssay AID583 (Sanford-Burnham Center for Chemical Genomics, 2007), this text covers displacement for 85 compounds.

The structures appear in SMILES notation. Several values for one entry are separate records, joined by “and”; a condition that tells them apart may be missing. Equal values may be shown once. Out of some 140,000 compounds screened, about 80 (0.06%) were called active. No stated cut-off is given here; in the data, active means displacement above about 50%; inactive means the rest. For the sample, actives were picked, then their nearest neighbours and some compounds at random. A structure can be active in one record and inactive in another.

In this assay the target is Heat shock 70 kDa protein 1A (Homo sapiens) (UniProt P0DMV8). Briefly: small molecules displacing fluorescent ligand from Hsp70 – biochemical, fluorescence polarization, primary screen (AID 583).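 Further: plate controls were vehicle for no effect and reference ligand for full effect.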 The conditions noted are these: Hsp70 fluorescence polarization probe displacement, mP; at 20 µM; stronger effect = higher value. (In general: In fluorescence polarisation assays a small probe gives low polarisation when free and higher when bound to something large.)
Heat shock 70 kDa protein 1A (Homo sapiens), sequence (P0DMV8 whole entry, looked up): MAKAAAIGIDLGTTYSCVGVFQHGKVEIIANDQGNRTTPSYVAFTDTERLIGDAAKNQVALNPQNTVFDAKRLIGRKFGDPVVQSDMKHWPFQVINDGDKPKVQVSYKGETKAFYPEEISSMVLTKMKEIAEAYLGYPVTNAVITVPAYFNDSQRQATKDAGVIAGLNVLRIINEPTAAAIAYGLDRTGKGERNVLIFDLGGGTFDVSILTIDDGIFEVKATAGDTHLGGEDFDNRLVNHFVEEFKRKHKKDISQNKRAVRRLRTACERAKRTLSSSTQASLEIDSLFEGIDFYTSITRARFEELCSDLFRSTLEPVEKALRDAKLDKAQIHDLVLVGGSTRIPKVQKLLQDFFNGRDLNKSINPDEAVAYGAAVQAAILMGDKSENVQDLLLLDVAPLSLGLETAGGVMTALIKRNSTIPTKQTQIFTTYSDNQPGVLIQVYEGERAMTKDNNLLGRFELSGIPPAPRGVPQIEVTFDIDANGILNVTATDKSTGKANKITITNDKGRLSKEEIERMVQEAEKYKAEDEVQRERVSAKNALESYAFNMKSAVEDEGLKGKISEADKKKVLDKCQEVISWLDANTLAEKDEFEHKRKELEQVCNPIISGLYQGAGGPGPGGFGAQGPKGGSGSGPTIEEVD
As to `CC(NS(C)(=O)=O)C(c1cccs1)N1CCN(Cc2ccccc2)CC1` (stereo not given), the displacement was 3.1% (inactive).
The same measure for `O=C1C=CC2=C3Oc4c(ccc5cc(O)ccc45)C(c4ccccc4C(=O)O)C3C=CC2=C1` (stereo not given): 60.9% (active).
`O=C1N=c2ccccc2=C1c1s/c(=N/N=C2/C(=O)Nc3ccccc32)n(-c2ccc(O)cc2)c1O`: the displacement was 93.6% (active).
Next, `Cc1c(C(=O)N2CCc3ccccc3C2)sc2nc(-c3ccccc3)cn12`: 0.5% (inactive); `COCCOC(=O)c1ccc(NC(=O)COc2cc(C)c(Cl)c(C)c2)cc1`: 0.2% (inactive); `CCOc1cc(C2Nc3ccc4ccccc4c3C3=C2CC(C)(C)CC3=O)ccc1O` (stereo not given): 2.3% (inactive).
Turning to `CCN(CC)CCn1c2ccccc2n2cc(C(C)(C)C)nc12`, the displacement is 0% (inactive).
With `O=[N+]([O-])c1ccc(O)c(-c2cc(C(F)(F)F)nc(-c3ccccc3)n2)c1`, the displacement was 4.6% (inactive).
For the compound `COCCOC(=O)c1ccc(NC(=O)COc2ccc(C)cc2)cc1`, the displacement is 3.9% (inactive).
Next, `CCOC(=O)C1CCN(C(=O)CSCCSCC(=O)N2CCC(C(=O)OCC)CC2)CC1`: -0.9% (inactive); `COc1cc(/C=C2\SC(=Nc3ccc(C)c(Cl)c3)NC2=O)ccc1O`: -0.7% (inactive); `COc1ccc(/C=C/C(=O)Nc2nc(C)c(C)s2)cc1OC`: -0.1% (inactive).
Take `CC1(C)OC(=O)C(=Cc2ccc(I)o2)C(=O)O1`: the displacement is 97.3% (active).
For the compound `COc1ccc(-c2cc(C(F)(F)F)nc(-n3cc(Br)cn3)n2)cc1`, the displacement was -0.2% (inactive).
Take `CC(NC(=O)c1c(NC(=O)c2ccco2)sc2c1CCCCC2)c1ccccc1` (stereo not given): the displacement was -6% (inactive).
In the case of `Cc1cc(C(=O)O)ccc1-n1c(C)ccc1C`, the displacement is 61.3% (active) and 37.4% (inactive).
Next, `CCOC(=O)c1c(NC(=O)c2cccnc2)sc2c1CCC2`: -2% (inactive); `Cc1cc(NC(=O)CN2CCN(c3ccccc3F)CC2)nc2c1c(=O)oc1ccccc12`: 1.7% (inactive).
Next, `O=C(NCC(O)c1ccccc1)C(=O)NC1CC1` (stereo not given): -1.2% (inactive); `Nc1nc(CSc2nc3ccccc3[nH]2)cs1`: -1.6% (inactive).
`COC(=S)N/C(=N/S(=O)(=O)c1ccc(Cl)cc1)c1ccccc1`: the displacement was 0.8% (inactive).
For `O=C(O)CCCCCCCCCCN1C(=O)/C(=C/c2cccc(Br)c2)SC1=S`, the displacement is 56.6% (active).
Next, `CN(C)c1ccc(/C=N/N=C2/NC(=O)C(Cc3ccc(Cl)cc3)S2)cc1` (stereo not given): -3.1% (inactive); `Cc1ccc(/C(N)=N/OC(=O)c2ccccc2F)cc1`: 2.5% (inactive); `O=C1NC(=O)/C(=C/c2c(F)cccc2Cl)S1`: 4.2% (inactive).
In the case of `Cc1ccc(-n2[nH]c(C)c(C=Nc3ccc(C)cn3)c2=O)cc1`, the displacement was 2% (inactive).
On to `Cc1ccc(C)n1-c1ccc(C(=O)O)cc1`, for which the displacement is 16% (inactive).
The same measure for `CC(Sc1ccc2nnc(-c3ccc(F)cc3)n2n1)C(=O)O` (stereo not given): -5.3% (inactive); for `COc1ccc(N2C(=O)NC(=O)/C(=C\c3cccc(OC)c3OC)C2=O)cc1`: -4.3% (inactive); for `Cc1ccc(NC(=O)c2ccccc2Br)cc1`: 1.9% (inactive).
As for `O=C1c2ccccc2C(=O)N1/N=C/c1ccc(O)cc1O`, the displacement is -1.5% (inactive).
Take `Cc1cc(I)c2c(c1)C1C=CCC1C(C(=O)O)N2` (stereo not given): the displacement is 23.8% (inactive).
`COc1ccc(Cn2c3nc4ccccc4nc3c3c(=O)n(Cc4ccco4)cnc32)cc1`: the displacement is -6% (inactive).
Regarding `CC(=O)NS(=O)(=O)c1ccc(NC(=O)c2ccccc2F)cc1`, the displacement was 6% (inactive).
In the case of `O=S(=O)(Nc1ccc(F)cc1)c1ccc2c(c1)Cc1cc(S(=O)(=O)Nc3ccc(F)cc3)ccc1-2`, the displacement was -0.8% (inactive).
As for `COc1ccc2[nH]c(=O)c(CN(C(=O)c3ccco3)C3CCCCC3)cc2c1`, the displacement is -0.4% (inactive).
In the case of `CN(C)CCCNc1c2c(c(C#N)c3nc4ccccc4n13)CCC2`, the displacement is 3.6% (inactive).
Next, `O=C(O)C1Nc2ccc([N+](=O)[O-])cc2C2C=CCC12` (stereo not given): 102% (active); `O=C(O)CCCN1C(=O)/C(=C/c2cccc(Br)c2)SC1=S`: 6.7% (inactive); `CN(c1ccc(C(=O)NC2CC2)cc1)S(=O)(=O)c1ccccc1`: 0.5% (inactive).
For `CC1=C(C(=O)Nc2ccccc2C)C(c2ccc(C)o2)N2C(=O)CSC2=N1` (stereo not given), the displacement is 1.1% (inactive).
As for `N#Cc1cc2c(nc1SCc1ccc(Br)cc1)CCCC2`, the displacement was -3.8% (inactive).
On to `CC(=O)C1=C(C)NC(SCC(N)=O)=C(C#N)C1c1cccnc1` (stereo not given), for which the displacement was -1.1% (inactive).
Turning to `Cc1ccc(C)n1-c1ccc(OCC(=O)O)cc1`, the displacement was 62.2% (active).
With `O=C1NC(=S)N/C1=C/c1ccc(-c2cc([N+](=O)[O-])ccc2Cl)o1`, the displacement was 17.3% (inactive).
The same measure for `O=C(Nc1cccc2nsnc12)c1ccc(Cl)cc1Cl`: 3.7% (inactive); for `CCOC(=O)C(=O)Nc1ccc(F)cc1`: 5.5% (inactive).
In the case of `Cc1c(C(=O)O)cccc1-n1c(C)ccc1C`, the displacement is 51.1% (active).
For `COc1ccc(Br)cc1/C=C/C(=O)Nc1cccc(NC(=O)c2ccccc2Cl)c1`, the displacement was -1% (inactive).
In the case of `Cc1ccc(-c2ccccc2)n1-c1ccccc1C(=O)O`, the displacement is 5.6% (inactive).
Turning to `O=C(O)C1Nc2c(C(=O)N3CCCC3)cccc2C2C=CCC12` (stereo not given), the displacement was 11.2% (inactive).
On to `O=C(O)c1ccc(-c2ccc(/C=C3\SC(=S)N(c4ccc([N+](=O)[O-])cc4)C3=O)o2)cc1`, for which the displacement was 55.5% (active).
On to `Cc1csc(NC(=O)c2ccc([N+](=O)[O-])cc2Cl)n1`, for which the displacement is 5.8% (inactive).
For the compound `Cc1ccc(NC(=O)c2ccccc2O)cc1`, the displacement is 2.2% (inactive).
Next, `O=C(CCn1nnc2ccccc2c1=O)NCC1CCC(C(=O)O)CC1` (stereo not given): 2% (inactive).
Regarding `O=[N+]([O-])c1ccc(C2Nc3ccc([N+](=O)[O-])cc3C3C=CCC32)cc1` (stereo not given), the displacement is 0.4% (inactive).
For the compound `CCOC(=O)C(=O)Nc1ccc(NC(C)=O)cc1`, the displacement was 56.6% (active).
On to `COC(=O)c1ccc(/C=C2\SC(=S)N(C(Cc3ccccc3)C(=O)O)C2=O)cc1` (stereo not given), for which the displacement is -0.2% (inactive).
For `COC(=O)c1cc(C#N)c(SCc2ccccc2)nc1C`, the displacement is -5% (inactive).
As for `O=C(N/N=C/c1cccc([N+](=O)[O-])c1)c1cc(-c2ccc(Cl)cc2)n[nH]1`, the displacement is 4.6% (inactive).
Turning to `O=C1NC(=O)N(c2ccccc2F)C(=O)/C1=C/c1ccc(I)o1`, the displacement was 20.6% (inactive).
On to `NC(=O)CN1CCOCCN(CC(N)=O)CCOCC1`, for which the displacement is -5% (inactive).
In the case of `CCN(CC)S(=O)(=O)c1ccc2oc(Nc3ccc4c(c3)OCCO4)nc2c1`, the displacement is 0.7% (inactive).
Regarding `O=C(Nc1ccc2c(c1)OCCO2)c1cnc2ccccn2c1=O`, the displacement was 0.6% (inactive).
For `O=C(O)COc1ccc(N2C(=O)C=CC2=O)cc1`, the displacement was 0.9% (inactive).
Regarding `N#C/C(=C\c1ccc(-c2cccc(Cl)c2Cl)o1)C(=O)NCc1ccco1`, the displacement is -2.5% (inactive).
With `O=C(O)c1ccc(-n2cccc2)cc1O`, the displacement is -0.2% (inactive).
The same measure for `CCc1ccc(N2C(=O)/C(=C/c3ccc(I)o3)C(=O)NC2=S)cc1`: 84.7% (active); for `Cc1ccc(C)n1-c1ccc(C(=O)O)c(Cl)c1`: 33.7% (inactive).
Turning to `COC(=O)c1ccc(C(=O)OC)c(NC(=O)CSc2nnc(-c3ccccc3Cl)o2)c1`, the displacement was 1.6% (inactive).
In the case of `CC(=O)Nc1ccc(N2C(=O)c3cc4ccccc4cc3C2=O)cc1`, the displacement is 5.1% (inactive).
Regarding `CCN1C(=O)/C(=C2\SC(=O)N(Cc3ccccc3)C2=O)c2ccccc21`, the displacement is -2.9% (inactive).
The same measure for `Cc1ccc(-c2ccccc2)n1-c1ccc(Cl)c(C(=O)O)c1`: -4% (inactive).
With `CC(C)(C)NC(=O)c1cccc(N2C(=O)c3cccc([N+](=O)[O-])c3C2=O)c1`, the displacement was 1.9% (inactive).
For the compound `O=C(c1ccc(N2CCN(C(=O)c3ccccc3Br)CC2)cc1)c1cccc(F)c1`, the displacement is 83.6% (active).
Next, `Cc1ccc(NC(=O)c2ccccc2NC(=O)Cc2cccs2)cc1C`: 3.6% (inactive); `COc1ccccc1/C=N/NC(=O)C(=O)NCc1ccccn1`: -2.8% (inactive); `COCCOC(=O)c1ccc(NC(=O)COc2ccc(C)c(C)c2)cc1`: 86.3% (active).
As to `Cc1ccc(NC(=O)CSc2nnc(-c3ccccc3Br)o2)cc1C`, the displacement was -2.9% (inactive).
Regarding `CC(C)(C)NC(=O)CN1CCC(O)(c2ccc3c(c2)OCO3)CC1`, the displacement is 5.2% (inactive).
As for `CC(=O)C(C(C)=O)c1c(Cl)c(O)c(O)c2c(C(=O)c3ccccc3)coc12`, the displacement was 1% (inactive).
The same measure for `COc1cccc(CN(CC2CCCO2)S(=O)(=O)c2ccc(S(=O)(=O)NCC3CCCO3)cc2)c1OC` (stereo not given): -2.5% (inactive); for `O=C(Nc1ccc2nc(-c3cccs3)c(-c3cccs3)nc2c1)NC1CC1`: 2.3% (inactive); for `Cc1ccc(C)n1-c1ccc(Br)cc1C(=O)O`: 7.4% (inactive).
As for `O=C1NC(=O)N(c2ccccc2F)C(=O)/C1=C/c1ccc(OCc2cccc(C(=O)O)c2)cc1`, the displacement was 0.2% (inactive).
